High-throughput results (PubChem BioAssay)
Shown is part of a subset that was picked to be rich in hits.
SF1 inhibitor: inhibitors of human SF-1, primary screen, cell-based, CHO-K1, Gal4-SF-1 LBD, luciferase luminescence; hit rate 0.55% among 65,000; Steroidogenic factor 1 (Homo sapiens), Q13285; inhibition, % at 10 µM; AID 525, 2006; CHO-K1 Gal4-SF-1 LBD luciferase reporter;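 active means inhibition above the mean inhibition of all tested compounds plus 3 SD, cut at about 48% in these data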;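 further: 0% = SF-1 transfected cells with DMSO and 100% = mock-transfected cells lacking SF-1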
Target sequence (Q13285 whole entry, looked up, the tested form may be a part): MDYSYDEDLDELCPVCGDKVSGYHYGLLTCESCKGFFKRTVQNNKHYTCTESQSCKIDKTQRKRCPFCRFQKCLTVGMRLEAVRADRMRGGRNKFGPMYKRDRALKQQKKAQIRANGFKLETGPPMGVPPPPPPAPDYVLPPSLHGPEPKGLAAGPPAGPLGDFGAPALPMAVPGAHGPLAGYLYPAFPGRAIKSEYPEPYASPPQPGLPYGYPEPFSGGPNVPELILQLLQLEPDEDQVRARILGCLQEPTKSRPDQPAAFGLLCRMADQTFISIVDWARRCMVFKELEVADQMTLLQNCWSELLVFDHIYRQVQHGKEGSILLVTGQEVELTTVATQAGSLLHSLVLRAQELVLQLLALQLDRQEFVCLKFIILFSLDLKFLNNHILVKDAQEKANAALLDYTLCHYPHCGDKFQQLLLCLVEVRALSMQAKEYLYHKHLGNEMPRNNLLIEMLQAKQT
* = called active by the depositor.

SMILES	SF1 inhibitor
CCCCN(CC)CCNS(=O)(=O)c1ccc2c(c1)oc(=O)n2C	-4.6
O=C(Nc1nccs1)c1ccc(COc2ccccc2Br)o1	-60.2
CCOc1cccc(-c2nnc(SCC(=O)Nc3ccc(OC)c(OC)c3)n2N)c1	10.7
CC(C)Oc1ccc(NC(=O)Oc2ccccc2)cc1	-52.1
COc1ccc(C(CC(=O)Nc2nccs2)n2cccc2)cc1 (stereo not drawn)	-54.9
CCc1nc2oc3ccccc3c(=O)c2c(=O)n1-c1ccccc1	-70.7
Cc1nnc(Sc2nc3c(c(=O)[nH]c(=O)n3C)n2CCCc2ccccc2)s1	2.9
Nc1ncnc2c1ncn2C1CCC(CO)C(O)C1 (stereo not drawn)	-0.7
COC(=O)Sc1nnc(-c2ccc(Br)cc2)o1	4.4
Cn1c(-c2ccccc2)cc2c3no[n+]([O-])c3ccc21	73.0*
CC1=CC(C)=Nc2ccc(C)cc2N1	-76.4
CC(C)CCNC(=O)C1CCN(S(=O)(=O)c2ccc3c(c2)CCC(=O)N3)CC1	-9.7
O=C(NCc1ccco1)Nc1ccc(Br)cc1Cl	-59.5
CCN(CC)c1ccc2c(c1)OC(N)=C(C#N)C2c1cccnc1 (stereo not drawn)	64.6*
CN(C)c1ccc(-c2nn3c(-c4cccnc4)nnc3s2)cc1	4.1
CNc1ccccc1-n1ccc(-c2ccccc2)n1	-18.2
CC1CCCN(c2ccc(C(=O)NCC3CCCO3)cn2)C1 (stereo not drawn)	-57.5
COc1ccc(-c2noc(CCCC(=O)O)n2)cc1	56.6*
COC(=O)c1ccc(Oc2cc(C)nc(SC)n2)cc1	-70.8
O=c1c(-c2ccc(F)cc2)coc2c3c(ccc12)OCCO3	-62.7
CCOC(=O)CCNC(=O)Nc1ccc2nc(C)n(Cc3cccc(Cl)c3)c(=O)c2c1	6.2
Cc1cc(C)n(-c2ccc3cccc(NS(C)(=O)=O)c3n2)n1	78.7*
CCCCC1CCC(c2nc(-c3ccccn3)no2)CC1 (stereo not drawn)	-52.4
C=CCNc1sc(C(=O)c2cccs2)c(N)c1C#N	-8.4
Cc1csc(SCCN2C(=O)c3ccccc3C2=O)n1	-64.8
SMILES	SF1 inhibitor
Cc1ccc(-c2nnc(Nc3ccccc3)o2)cc1	67.9*
CC(=O)C1=C(O)C(=O)N(c2ccc(C(=O)O)cc2)C1c1ccccc1 (stereo not drawn)	12.0
CCOC(=O)CC(=O)CSc1nnc2c(n1)[nH]c1ccccc12	-53.2
COc1ccc2nc(NC(=O)CN(c3ccc(C)cc3)S(=O)(=O)c3c(C)nn(C)c3C)sc2c1	4.9
O=C(NCC(c1cccnc1)N1CCN(c2ccc(F)cc2)CC1)c1ccc2c(c1)OCO2 (stereo not drawn)	16.7
COCCCNc1oc(-c2ccccc2OC)nc1C#N	7.2
C=CCn1c(SCc2c(C)noc2C)nc2cc(C(=O)O)ccc2c1=O	-17.2
CCc1ccc(N2CCCn3c2nc2c3c(=O)n(CCN3CCOCC3)c(=O)n2C)cc1	-18.0
CC(C)CC(NC=C1C(=O)OC(C)(C)OC1=O)C(=O)O (stereo not drawn)	6.1
c1ccc(-c2nnc(-c3ccccn3)nn2)nc1	-47.4
Cc1ccc2c(c1)c1ncnc(N3CCC4(CC3)OCCO4)c1n2C	-67.3
CCc1ccc2oc(-c3cc(N)ccc3O)nc2c1	56.0*
Cc1ccccc1-c1nnc(-c2ccc(Br)cc2)o1	-76.8
Cc1ccc(S(=O)(=O)N2CCN(C(=O)N3CCOCC3)C2C)cc1 (stereo not drawn)	11.5
COc1ccc(S(=O)(=O)N(C)CC(=O)NC2CC2)cc1	-12.1
NC(=O)CSc1nnc(-c2ccoc2)o1	4.9
Cc1c(NC(=O)CCC2CCCCC2)c(=O)n(-c2ccccc2)n1C	-10.5
c1cnc2c(SCc3ccc(-c4nnco4)cc3)cccc2c1	-62.5
Cc1noc(C)c1COC(=O)c1cc2c3ccccc3n(C)c2s1	0.7
CCOC(=O)c1c(C)n(CC(O)c2ccccc2)c2ccc(O)cc12 (stereo not drawn)	6.7
O=C(NC1CCCCCC1)C1CCN(C(=O)Cc2ccccc2)CC1	17.5
c1ccc(CCc2nc(-c3ccccn3)no2)cc1	-34.8
COc1ccc(/C=N\n2nnc3ccccc32)cc1	69.6*
CCCCCOc1ccc(CN2CCOCC2)cc1Cl	-61.3
C1=C(C(c2nnnn2C2CCCCC2)N2CCCCC2)COc2ccccc21 (stereo not drawn)	18.8
SMILES	SF1 inhibitor
CCC(C)[C@H](NC(=O)NCc1cccs1)C(=O)O (stereo partly drawn)	-16.8
CCOc1ccc(Nc2cc(C)nc(-n3nc(C)cc3C)n2)cc1	64.9*
Cc1ccc2cc(CCNC(=O)c3ccco3)c(=O)[nH]c2c1C	-63.3
C=CCSc1nncn1/N=C/c1ccc(OC)cc1	-83.3
O=c1[nH]c(N2CCOCC2)nc2ncn(Cc3ccccc3)c12	17.2
CCOC(=O)c1cnc(-n2nc(C)cc2C)nc1NCc1ccc2c(c1)OCO2	22.3
CCSc1nnc(Nc2ccccc2)s1	-53.8
CCc1ccc(-c2cn3nc(C)c(C)nc3n2)cc1	81.1*
COC(=O)c1ccc(C(c2c(N)n(Cc3ccccc3)c(=O)n(C)c2=O)N2CCOCC2)cc1 (stereo not drawn)	0.4
CC(C)Oc1ccc(/C(O)=C2/C(=O)C(=O)N(CCN(C)C)C2c2ccco2)cc1 (stereo not drawn)	-27.8
COc1ccccc1-c1nnc2sc(-c3ccc(N(C)C)cc3)nn12	63.8*
O=c1c2ccccc2nc2c3ccccc3c(N3CCOCC3)nn12	-8.5
COc1ccc(CN/C=C2\CCCCC2=O)cc1	0.5
CNC(=O)NC(=O)COC(=O)CCCOc1ccc(OC)cc1	9.0
Cc1cc(NC(=O)c2cc(-c3ccccn3)nc3ccccc23)no1	6.7
CCOc1ccc(-c2cc(CCCC(=O)NCCCOC)no2)cc1	57.9*
CCN1C(=S)SC(=O)C1=C1C=C(C)N(CCOC)C(C)=C1	5.9
CC1=C(c2ccc(C)cc2)S(=O)(=O)N(CC(=O)O)C1=O	2.7
Cn1c(=O)[nH]c(=O)c2c1nc(SCC(=O)Nc1ccccc1)n2Cc1ccccc1	-15.5
COc1ccc(NC(=O)c2cc(-c3cccs3)on2)cc1OC	4.9
Cc1ccc2[nH]c3c(N4CCCCCC4)ncnc3c2c1	73.7*
COc1ccc(OC)c(NC(=O)CCN2CCCC(C)C2)c1 (stereo not drawn)	-1.4
CNS(=O)(=O)c1cccc(C(=O)OCC(=O)Nc2ccccc2OC(F)F)c1	2.7
COc1ccc(CCNc2c(C)c(C)nc3ncnn23)cc1	81.1*
O=C(c1ccccc1F)N1CCN(S(=O)(=O)c2ccc(S(=O)(=O)N3CCCCC3)cc2)CC1	-6.6
SMILES	SF1 inhibitor
COCCCNc1oc(-c2ccccc2F)nc1C#N	-57.4
Nc1nsc2ccccc12	58.5*
COC(=O)c1ccc(C(=O)OC)c(NC(=O)CSc2nnc(-c3ccccc3Cl)o2)c1	2.7
Cc1ccc(-n2c(=O)cc(N3CCCCCC3)[nH]c2=O)cc1	-6.4
CCOc1ccc(-n2cc(C(=O)N3CCN(C)CC3)c3cc(OC)c(OC)cc3c2=O)cc1	-2.7
CCOC(=O)N1CCN(CC(=O)Nc2cc(OCC)ccc2OCC)CC1	1.9
Fc1ccc2nc3[nH]c4ccccc4c3nc2c1	-89.5
Cc1nn2cc(-c3ccc(N)cc3)nc2s1	-88.5
O=C(NC1CCCCC1)c1cc2nc3c(c(C(F)(F)F)n2n1)CCCC3	-50.4
Cc1ccc2occ(C(c3nnnn3Cc3ccccc3)N3CCOCC3)c(=O)c2c1 (stereo not drawn)	-4.6
CCOc1cc(C(=O)CSc2nnc(CNc3ccc(Cl)cc3)o2)ccc1NC(=O)CC	56.4*
